Bioassay records deposited in PubChem BioAssay by several laboratories.
proKLK7 act = proKLK7 (human) activation, primary screen. purified proKLK7, EDANS-DABCYL substrate fluorescence; 100% is mature enzyme control, 0% vehicle. activation, % at 7 µM. 370,000 tested, 0.9% active;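 active = activation above the mean of all tested compounds plus 3 SD, computed per campaign excluding outliers beyond control limits, cut at about 13% in these data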
Target sequence (P49862 whole entry, looked up): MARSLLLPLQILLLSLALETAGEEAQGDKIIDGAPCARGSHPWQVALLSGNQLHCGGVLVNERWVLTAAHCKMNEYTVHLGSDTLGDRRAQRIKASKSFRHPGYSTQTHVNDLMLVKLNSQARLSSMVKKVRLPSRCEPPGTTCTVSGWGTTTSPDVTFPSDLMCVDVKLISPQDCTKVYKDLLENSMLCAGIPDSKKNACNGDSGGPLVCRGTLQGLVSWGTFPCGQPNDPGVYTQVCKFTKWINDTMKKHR
ADAM10 inh = inhibits human ADAM10; O14672; recombinant ADAM10, EDANS/DABCYL FRET peptide cleavage, 3 h; inhibition, % at 7 µM; 370,000 tested, 0.62% active; AID 720582;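 active = inhibition above a per-campaign cutoff equal to the mean of compounds falling between control-based bounds plus 3 SD, cut at about 20% in these data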;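 note: 0% = DMSO wells while the 100% control is not disclosed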
AHR act = human AHR activation; P35869; AHR-responsive luciferase reporter cells, luminescence; activation, % at 5 µM; 320,000 tested, 2.5% active; AID 2796; in the data active = activation above about 47%;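 note: 0% = vehicle wells and 100% = reference agonist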
NR3A LBD binder = modulators (binders) of human NR3A ligand-binding domain; 340,000 tested, 2.5% active; AID 1259313; Tm shift relative to glycine control, % at 25 µM; NR3A LBD differential scanning fluorimetry, Tm shift; 0% = protein alone, 100% = glycine-bound protein;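 active = melting temperature shift of at least 10% of the positive control shift, at one fixed dose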
ADAM17 inh = inhibitors of human ADAM17; AID 720648; inhibition, % at 6.95 µM; recombinant ADAM17, EDANS/DABCYL FRET peptide cleavage; 370,000 tested, 0.83% active; P78536;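 active = inhibition above the mean of compounds lying between control limits plus 3 SD, set per campaign, cut at about 8.5% in these data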;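 note: 0% = DMSO-only wells as the low control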
rCAG binder = r(CAG) repeat RNA binding; TO-PRO-1 dye displacement fluorescence; inhibition, % at 3 µM; 370,000 tested, 1.3% active;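 active = inhibition above the plate cutoff, the mean of all test compounds on that plate plus 3 SD, cut at about 35% in these data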;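 note: 0% = DMSO alone and 100% = 100 µM mitoxantrone as full dye displacement; higher means more dye released from RNA so lower well fluorescence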
The depositor's hits bear a star; i = inactive; · = no result shown. Most compounds without a hit are left out; they make up all but 7% or so of the library.

SMILES | proKLK7 act | ADAM10 inh | AHR act | NR3A LBD binder | ADAM17 inh | rCAG binder
N#C/C(=C\c1cccs1)C(=O)c1ccccc1 | -0.1 | -12.2 | 4.3 | 13.9* | -7.1 | 1.4
OC(COCC(F)(F)C(F)(F)C(F)(F)C(F)F)Cn1c2ccc(Cl)cc2c2cc(Cl)ccc21 (stereo not drawn) | · | · | 0.0 | 19.4* | · | ·
COc1cccc(/C=N/NC(=O)c2cc3c(OC)cccc3[nH]2)c1OC | 0.1 | -22.6 | 54.3* | -14.1 | -8.6 | 2.2
CCOC(=O)N1CCN(C(=O)C[C@H]2C[C@@]3(C(=O)OC)C(=C[C@H](C(C)(C)C)O[C@@H]3C)N(Cc3ccco3)C2=O)CC1 | -0.3 | 7.8 | · | · | 0.4 | -1.2
COC(=O)CNC(c1ccccc1)c1cc(C)ccc1NS(=O)(=O)c1ccc(C)cc1 (stereo not drawn) | 0.1 | 8.8 | 3.2 | -3.8 | 4.8 | 3.4
CN(C(=O)CNC(=O)c1ccccc1OCC(=O)Nc1ccc(I)cc1)c1ccccc1 | 1.1 | 1.1 | · | · | -0.9 | 3.1
COc1ccc2c(c1)CCCN2C(=O)C1CCCN(S(=O)(=O)c2ccc(Br)s2)C1 (stereo not drawn) | 0.1 | -0.7 | · | · | 4.9 | 5.7
CCC(C)c1ccc(Nc2ncccc2C#N)cc1 (stereo not drawn) | 0.7 | 1.2 | 61.4* | 0.2 | -6.7 | -0.6
COc1ccccc1NC(=O)COc1ccc(CO)cc1Cl | 0.6 | 0.5 | 9.7 | 11.0* | -0.1 | -3.3
Cc1cc(C)cc(OCC(=O)Nc2ccc3c(c2)C(=O)c2ccccc2C3=O)c1 | 0.1 | 0.2 | 0.6 | 13.8* | -0.6 | 6.0
O=C(Nc1ccc2nc(-c3ccccc3)[nH]c2c1)c1cccs1 | -0.1 | 1.5 | -13.4 | 29.6* | -0.1 | 0.3
CCCC(=O)Nc1ccc(-c2nc3cc(C)ccc3o2)cc1 | -23.8 | -413.2 | 28.4 | 14.2* | -122.4 | 1.7
CC(C)(C)C(=O)OC12CCCN(C1)/C(=C/c1ccccc1)C2 (stereo not drawn) | -0.3 | -13.2 | · | · | 1.9 | 2.5
O=S(=O)(Nc1cc(Sc2ncn[nH]2)c(O)c2ccccc12)c1ccccc1 | -8.0 | -10.6 | · | -1.4 | -1.2 | 22.2
CC1Cc2ccccc2N1S(=O)(=O)c1cccc(C(=O)NCCCn2ccnc2)c1 (stereo not drawn) | 0.6 | 1.2 | 23.2 | -0.9 | 2.4 | -3.9
S=C(Nc1ccccc1)Nc1ccc(OCc2ccc(Cl)cc2Cl)cc1 | -0.5 | 2.2 | -9.0 | 14.1* | 3.1 | 5.2
Cc1cccc(COC[C@H](Cc2ccccc2)N2CCN(C(=O)c3ccc(Cl)c(Cl)c3)CCC2=O)c1 | 1.2 | 8.5 | · | · | 3.4 | 5.1
COC(=O)c1cc2ccsc2n1Cc1cccc(F)c1 | -0.4 | 0.3 | 0.9 | -1.3 | -0.3 | -1.1
COc1ccc(OC)c(NC(=O)CCn2c(=S)[nH]c3ccccc3c2=O)c1 | 0.3 | -1.5 | 5.2 | -0.5 | -2.6 | 2.2
CCn1cc(S(=O)(=O)NCCc2ccc(OC)c(OC)c2)cn1 | 0.1 | -0.9 | -0.6 | -1.2 | -3.0 | -4.5
COc1cc(/C=N/Nc2ccc(S(N)(=O)=O)cc2[N+](=O)[O-])cc(OC)c1O | -0.6 | 6.8 | 2.8 | -0.7 | -1.3 | 28.6
Cc1c(-c2cccc(Cl)c2)nc2ccccc2c1C(=O)OCC(=O)Nc1ccc2c(c1)OCO2 | 0.0 | -2.5 | -6.3 | 21.3* | -1.0 | 9.2
CCCN=CC1=C(O)CC(c2ccccc2)CC1=O (stereo not drawn) | -0.1 | 0.8 | -0.3 | 391.4* | -5.5 | -0.9
CC1=N/C(=C\c2ccc([N+](=O)[O-])cc2)C(=O)N1c1ccc(C)c(Cl)c1 | -0.1 | 4.4 | · | · | -1.2 | 6.9
CC1CCCN(C(=O)c2ccc3c(c2NCCO)C(=O)c2ccccc2C3=O)C1 (stereo not drawn) | -0.3 | 2.0 | 9.5 | 4.5 | 0.8 | -1.4
SMILES | proKLK7 act | ADAM10 inh | AHR act | NR3A LBD binder | ADAM17 inh | rCAG binder
COc1ccc(S[C@]2(C(=O)N3CCOCC3)CC(=O)N(c3ccsc3)[C@@H]2c2ccc(OC)cc2)cc1 | 0.2 | 8.3 | · | · | 1.9 | 4.0
Cc1ccc(N2C(=O)CS/C2=N\C(=S)Nc2ccccc2)cc1 | -0.7 | 8.9 | 7.1 | -0.8 | -3.9 | 7.2
CCCCCN1CCCCC(NC(=O)c2ccccc2OC)C1=O (stereo not drawn) | -0.2 | 1.6 | · | · | -1.8 | -4.4
O=C1c2ccccc2C(=O)N1CCOc1cccc(Br)c1 | -0.4 | 10.3 | 31.4 | 11.1* | 3.5 | -2.9
C/C(=N\NC(=O)c1ccc(Br)cc1)C1C(=O)c2ccccc2C1=O | 0.3 | 7.6 | 9.4 | 13.5* | 5.6 | 47.6*
Cc1ccc([N+](=O)[O-])cc1S(=O)(=O)NCCc1c(C)[nH]c2c(C)cccc12 | 0.2 | -4.2 | 11.5 | 33.0* | -2.5 | 15.4
COc1ccc(OC)c(NC(=O)c2cc(-c3cc(C)ccc3O)n[nH]2)c1 | 0.3 | -91.2 | · | 37.4* | -36.0 | 16.7
CCC(=O)NC(=S)Nc1cccc(NC(=O)c2ccccc2)c1 | 0.4 | -0.5 | 2.7 | -1.5 | 0.5 | -4.0
COc1cccc(C(=O)NC(=S)Nc2ccc3c4c(cccc24)CC3)c1 | 0.1 | 2.1 | 66.7* | -14.8 | 2.2 | 13.9
O=C(Nc1ccc2c(c1)Cc1ccccc1-2)c1ccncc1 | -0.2 | -6.6 | -0.1 | 18.4* | -0.1 | 1.5
Cc1cccc(C(=O)N[C@H](C(=O)Nc2ccc(S(=O)(=O)NC3=NCCCCC3)cc2)C(C)C)c1 | 1.2 | -7.5 | 5.3 | 1.1 | -0.9 | 2.0
COc1ccc2nc(Nc3nc(C)c(C(C)=O)s3)sc2c1 | 0.5 | -61.1 | 4.5 | 10.7* | -20.3 | 34.3
COC(=O)C1C(O)=C(C=NCc2ccccc2)C(=O)CC1(C)C (stereo not drawn) | 0.1 | 5.8 | 1.8 | -6.1 | -1.8 | -3.3
CCCN(CCC)S(=O)(=O)c1ccc(C(=O)Nc2nc(-c3ccccc3)c(C(=O)OCC)s2)cc1 | 1.1 | -1.5 | -2.1 | 19.8* | -1.4 | 1.5
COC(=O)C[C@H]1C=C[C@@H](NC(=O)C2CC2)[C@@H](CO)O1 | 0.3 | -22.2 | · | · | -9.5 | -0.2
CC(C)c1ccc(NC(=O)c2snc3ccc(Cl)cc23)cc1 | -0.8 | -3.0 | 54.6* | 10.1* | -3.7 | 1.9
CC(C)c1cccc(-c2ccc3c(c2)S(=O)(=O)c2cccc(C(=O)NCc4ccco4)c2C3=O)c1 | -0.1 | -9.8 | 4.0 | -3.6 | -4.7 | 15.2
O=C(COC(=O)c1ccc(S(=O)(=O)N2CCCC2)cc1)Nc1ccccc1 | 0.5 | 1.9 | 0.0 | -0.1 | 1.5 | 2.4
CCOC(=O)C1=NOC(C(=O)NC2CCCC2)(C(=O)C2CC2)C1 (stereo not drawn) | 0.3 | -13.8 | · | · | -3.0 | 3.6
Cc1ccc(NC(=O)Nc2sc(=S)n(C)c2C)cc1 | · | · | 29.9 | 12.2* | · | ·
C=CCOc1ccccc1/C=N/NC(=O)c1ccc(Cl)cc1Cl | -0.1 | 1.7 | 69.5* | -22.1 | -1.1 | 0.2
O=C1CC(N(Cc2cccs2)C(=O)Nc2ccccc2)C(=O)N1c1ccc(Cl)cc1 (stereo not drawn) | -0.3 | 5.9 | 4.2 | 14.0* | 3.8 | 8.6
COc1ccc(/C=N/Nc2cc(C)nc(N3CCOCC3)n2)cc1OC | -0.1 | -4.1 | 49.9* | 1.1 | -5.4 | -5.0
COc1cc(OC)cc(C(=O)Nc2ccc(N3CCN(C(=O)c4cccs4)CC3)cc2)c1 | 0.1 | 1.2 | 53.0* | 1.8 | 6.3 | 1.9
COc1ccc(C(=O)N/N=C/c2c(CO)cnc(C)c2O)cc1 | -30.2 | i | 6.7 | 6.5 | -274.0 | 0.1
N#CC1=C(S)N(c2ccccc2)C(c2ccco2)NC1=O (stereo not drawn) | -0.1 | 2.2 | 2.2 | -1.2 | -3.5 | 2.8
